Experimental data: PubChem BioAssay (Tox21)
A number with no mark means an inactive call. Activity calls are given as the source filed them. Calls come from the whole dose curve; as a rule, active = well fitted curve in the direction sought with a large enough effect in the repeat runs; inconclusive = weak or mixed curves; inactive = flat fitted curve, though single readings scatter.

Test: qHTS assay to test for compound auto fluorescence at 590 nm (red) in HEK293 cells (AID 720679)
Conditions: red autofluorescence 540/590 nm; series mostly up to 91.3 µM; fluorescence, % of fluorescent control: at the top concentration
Description: National Center for Advancing Translational Sciences [NCATS]
NIH Chemical Genomics Center [NCGC]
U.S. Environmental Protection Agency [EPA]
National Institutes of Environmental Health Sciences [NIEHS]
National Toxicology Program [NTP]
U.S. Food and Drug Administration [FDA]
Compound auto fluorescence often interferes with screening of the compound library against various biological targets and signaling pathways. Some of these compounds may have fluorophoric properties. Such properties may interfere with the assay outputs resulting in false positives and/or negatives. To decrease such complications and ensure the compound activities are relevant in terms of biological response, the Tox21 10K compound library was screened for auto fluorescence.
From the fluorophores used as reporter signals in our screening assays, the auto fluorescence equivalencies of compounds against three fluorophores have been evaluated: Triamterene, Fluorescein and Rose Bengal sodium for blue, green and red fluorescence, respectively. The fluorescence intensities were measured using Excitation/Emission wavelengths at 405/460nm, 485/535nm and 540/590nm for blue, green and red labels, respectively. This assay includes the red fluorescence data.
Tox21 Assay Protocol Summary:
2,000 HEK293 cells in 5 uL of culture medium containing 10% dialyzed FBS per well were dispensed into black wall/clear bottom 1536-well plates using a Multidrop Combi Dispenser (Thermo Scientific). The assay plates were incubated for 4-5 hr at 37C to allow cell attachment to the well bottom, followed by the transfer of 23 nL compound or DMSO vehicle by a pintool work station (Kalypsys, San Diego, CA). After the assay plates were incubated overnight at 37C and 5% CO2, fluorescence intensities in the assay plates were measured by an Envision (PerkinElmer, Shelton, CT) plate reader using three labels for measuring blue, green and red fluorescence at […] 460, 535 and 590nm respectively.
% is set by controls: 0 for no effect and ±100 for the full control effect.

SMILES | fluorescence, % of fluorescent control | outcome
Cc1cc(S(=O)(=O)O)c(N)cc1Cl | -0.0966% | –
CCCCNc1cc(C(=O)O)cc(S(N)(=O)=O)c1Oc1ccccc1 | -0.225% [at 18.6 µM] | –
CC(C)C[C@H](NC(=O)OCC1c2ccccc2-c2ccccc21)C(=O)O | -0.931% | –
O=C(O)CN(CCN(CC(=O)O)CC(=O)O)CCN(CC(=O)O)CC(=O)O | 0.127% [at 46 µM] | –
CCCCNc1ccc(C(=O)OCCN(CC)CC)cc1 | -0.224% [at 46 µM] | –
O=C(O)c1cccc(Cl)c1Cl | -0.582% | –
CC1(C)C(=O)N(Cl)C(=O)N1Br | -0.0014% | –
Cc1c(N)cccc1N | 0.0704% [at 95.7 µM] | –
C[C@]12C(=O)OC(=O)[C@H]1[C@H]1C=C[C@@H]2C1 | -0.382% | –
O=c1[nH]cnc2c1ncn2[C@@H]1O[C@H](CO)[C@@H](O)[C@H]1O | 0.0652% [at 46 µM] | –
CN1[C@@H]2CC[C@H]1CC(OC(=O)c1c[nH]c3ccccc13)C2 (stereo not given in full) | -0.283% [at 46 µM] | –
N#Cc1ccc(C(c2ccc(C#N)cc2)n2cncn2)cc1 | – | inactive
CC(C)C(=O)OCC(C)(C)C(O)C(C)C (stereo not given) | -0.0495% | –
Cc1ncc(CO)c(CN)c1O | 0.0459% [at 46 µM] | –
COC(=O)C(C)O (stereo not given) | -0.0274% [at 95.7 µM] | –
CC(=O)OC1C2(C)CCC(C2)C1(C)C (stereo not given) | 0.0257% | –
C1CCOC1 | 0.358% [at 95.7 µM] | –
COc1cc2c(cc1N)oc1ccccc12 | -0.555% [at 95.7 µM] | –
NCCCN1CCN(CCCN)CC1 | 0.0861% | –
COc1ccc(S(=O)(=O)Nc2nnc(CC(C)C)s2)cc1 | – | inactive

SMILES | fluorescence, % of fluorescent control | outcome
Oc1ccccc1F | -0.237% | –
Cc1ccc([N+](=O)[O-])cc1Cl | -0.248% [at 95.7 µM] | –
O=c1[nH]c(=O)n([C@H]2C[C@H](O)[C@@H](CO)O2)cc1C(F)(F)F | 0.0257% [at 46 µM] | –
Cc1ccc([N+](=O)[O-])c(N)c1 | 0.561% | –
CCCCc1ccc2nc(NC(=O)OC)[nH]c2c1 | 0.021% [at 18.6 µM] | –
Cc1c(-c2ccccc2)oc2c(C(=O)OCCN3CCCCC3)cccc2c1=O | 0.0102% [at 18.6 µM] | –
CCOC(=O)COc1ccc2c(c1)CC(NCC(O)c1cccc(Cl)c1)CC2 (stereo not given) | -0.0037% | –
CC(C)O | – | inactive
CCCCCCCCOC(=O)CCCCCCCCC(=O)OCCCCCCCC | 0.171% | –
O=C1N(c2ccccc2)c2ccccc2C1(Cc1ccncc1)Cc1ccncc1 | 0.114% [at 46 µM] | –
CN1CCN(C2=Nc3ccccc3Oc3ccc(Cl)cc32)CC1 | 0.151% [at 18.6 µM] | –
CN(CCCN1c2ccccc2CCc2ccccc21)CC(=O)c1ccc(Cl)cc1 | -0.0807% [at 46 µM] | –
CCOC(=O)c1ccccc1O | – | inactive
C=CC(C)(O)CC/C=C(\C)CCC=C(C)C (stereo not given) | – | inactive
COc1cc(C)ccc1C(C)C | -0.939% | –
OC[C@H]1O[C@@H](O[C@H]2[C@H](O)[C@@H](O)[C@H](O)O[C@@H]2CO)[C@H](O)[C@@H](O)[C@H]1O | -0.016% | –
Cc1ccc(C=O)s1 | -0.0555% | –
COC(=O)N[C@H](C(=O)N[C@@H](Cc1ccccc1)[C@@H](O)CN(Cc1ccc(-c2ccccn2)cc1)NC(=O)[C@@H](NC(=O)OC)C(C)(C)C)C(C)(C)C | 0.306% [at 46 µM] | –
CCCCCCCCc1ccc(S(=O)(=O)O)cc1 | 0.138% | –
CN(C)CCOc1ccccc1Cc1ccccc1 | 0.48% [at 46 µM] | –
